Results filed as inconclusive are left out. Active and inactive are the calls of the source. Rule for the calls: active = hit-call score of the fitted dose curve at least 0.9, where 1 is the maximum; inconclusive = response in the unintended direction; inactive = score below 0.9.
Molecular target: rat CYP1A1, Cyp1a1 (gene 24296) (UniProt P00185)
Experiment: NVS_ADME_rCYP1A1: NovaScreen (NVS) CYP450-related Enzyme Activity (ADME) Assay for rat CYP1A1
Protocol: NVS_ADME_rCYP1A1 is a biochemical, single-readout assay that uses extracted gene-proteins from baculovirus-insect cells in a cell-free assay. Measurements were taken 1 hour after chemical dosing in a 96-well plate.NVS_ADME_rCYP1A1 is one of one assay component(s) measured or calculated from the NVS_ADME_rCYP1A1 assay. It is designed to make measurements of enzyme activity, a form of enzyme reporter, as detected with fluorescence intensity signals by Fluorescence technology.Data from the assay component NVS_ADME_rCYP1A1 was analyzed into 1 assay endpoint. This assay endpoint, NVS_ADME_rCYP1A1, was analyzed in the positive analysis fitting direction relative to Acetonitrile as the negative control and baseline of activity. Using a type of enzyme reporter, loss-of-signal activity can be used to understand changes in the enzymatic activity as they relate to the gene Cyp1a1. Furthermore, this assay endpoint can be referred to as a primary readout, because this assay has produced multiple assay endpoints where this one serves a enzymatic activity function. To generalize the intended target to other relatable targets, this assay endpoint is annotated to the cyp intended target family, where the subfamily is xenobiotic metabolism. […]

Sequence of rat CYP1A1, Cyp1a1 (gene 24296) (P00185 whole entry, looked up): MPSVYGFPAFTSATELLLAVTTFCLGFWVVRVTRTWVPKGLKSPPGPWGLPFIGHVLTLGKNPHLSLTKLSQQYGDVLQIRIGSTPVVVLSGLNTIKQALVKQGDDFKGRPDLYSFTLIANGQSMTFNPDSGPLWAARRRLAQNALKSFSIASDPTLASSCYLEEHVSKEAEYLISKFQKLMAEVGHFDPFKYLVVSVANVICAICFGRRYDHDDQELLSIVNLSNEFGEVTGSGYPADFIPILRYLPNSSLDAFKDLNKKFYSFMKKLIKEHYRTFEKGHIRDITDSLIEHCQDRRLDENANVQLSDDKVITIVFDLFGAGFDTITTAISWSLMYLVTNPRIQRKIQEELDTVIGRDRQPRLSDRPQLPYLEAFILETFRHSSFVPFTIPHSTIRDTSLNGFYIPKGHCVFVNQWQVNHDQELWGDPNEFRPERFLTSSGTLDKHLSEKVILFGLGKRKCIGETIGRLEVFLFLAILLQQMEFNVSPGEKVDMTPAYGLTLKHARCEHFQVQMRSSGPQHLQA

For `C=CCOC(Cn1ccnc1)c1ccc(Cl)cc1Cl` (stereo unspecified), the AC50 was 7.73 µM (active).

— PubChem BioAssay AID2283112 (EPA ToxCast)
